Assay results taken from the supplement of paper PMC10849652.
Targets with a hit are over-represented here; the source holds about 7,900 in all. About 0.6% of all pairs of compound and target were hits.

Experiments:
Assay in all cases: log2 fold change, soluble protein after heating vs DMSO (PISA); higher = thermal stabilisation; K562 cells, 10 uM, 30 min; active = over 0.2 and 3.5 SD of the protein, either way, in both replicates (recomputed)
erlotinib = compound: C#Cc1cccc(Nc2ncnc3cc(OCCOC)c(OCCOC)cc23)c1 [erlotinib]
Procedure, shortened: (§1)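 For each measurement, 10 μM compound was applied for 30 min to K562 cells at 2×10^6 cells/mL. Aliquots were heated for 3 min across 48°C-58°C, pooled, and extracted in PBS with 0.5% NP-40 at 4°C; the supernatant after 21,000xg for 90 min was soluble protein. This was quantified by TMTpro 16plex LC-MS/MS with channel sums equalised, and thermal stability was reported relative to control samples from duplicates, on a log2 fold-change scale.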

[1] = compound: C/C(=N\NC(=O)C1=CC(=CC=C1)S(=O)(=O)N2CCOCC2)/C3=C(C=CC(=C3)Cl)O
Procedure, shortened: as §1

[2] = compound: C1=CC(=C(C=C1Cl)C2=NC3=NC=CN=C3C(=N2)NC4=CC=NC=C4)F
Procedure, shortened: as §1

[3] = compound: C1=CC(=CC=C1C2=NC3=C(N2)C=C(C=C3)C(=O)N)OC4=CC=C(C=C4)Cl
Procedure, shortened: as §1

[4] = compound: C1=CC2=C(C=CC(=C2)/C=C\3/C(=O)NC(=NCC4=CC=CS4)S3)N=C1
Procedure, shortened: as §1

[5] = compound: C1=CC2=NC=CN=C2C=C1/C=C/3\C(=O)NC(=O)S3
Procedure, shortened: as §1

[6] = compound: C1=CC=C(C=C1)C2=NC(=C(N2)C3=CC=NC=C3)C4=CC(=C(C=C4)Cl)O
Procedure, shortened: as §1

[7] = compound: C1=CC=C2C(=C1)C3=NNC4=CC=CC(=C43)C2=O
Procedure, shortened: as §1

[8] = compound: C1CCN(C1)C(=O)NC2=CC=CC(=C2)NC3=NC=C(C(=N3)NCCC4=CN=CN4)Br
Procedure, shortened: as §1

[9] = compound: C1CN(CCC1(CC2=CC=C(C=C2)Cl)N)C3=NC=NC4=C3C=CN4
Procedure, shortened: as §1

Measured: log2 fold change

PDE4A (UniProt P27815)
inactive: erlotinib 0.012 | [1] 0.013 | [2] 0.319 | [3] 0.024 | [4] 0.027 | [5] 0.06 | [6] -0.077 | [7] -0.01 | [8] 0.023 | [9] -0.148

POLR2A (UniProt P24928)
inactive: erlotinib -0.018 | [1] -0.019 | [2] -0.008 | [3] 0.024 | [4] 0.013 | [5] 0.039 | [6] 0.019 | [7] 0.026 | [8] 0.111 | [9] -0.042

PRCP (UniProt P42785)
inactive: erlotinib -0.028 | [1] 0.013 | [2] 0.049 | [3] -0.025 | [4] -0.052 | [5] 0.014 | [6] -0.019 | [7] -0.001 | [8] 0.038 | [9] 0.052

PLA2G15 (UniProt Q8NCC3)
inactive: erlotinib 0.064 | [1] 0.004 | [2] 0.038 | [3] -0.02 | [4] 0.026 | [5] 0.035 | [6] -0.007 | [7] 0.021 | [8] 0.01 | [9] 0.052

POLR2M (UniProt Q6EEV4)
inactive: erlotinib -0.044 | [1] 0.096 | [2] 0.242 | [3] 0.223 | [4] -0.006 | [5] -0.001 | [7] -0.048 | [8] -0.041 | [9] 0.024

PHKA1 (UniProt P46020)
Chain of UniProt P46020 (P46020 whole entry, looked up): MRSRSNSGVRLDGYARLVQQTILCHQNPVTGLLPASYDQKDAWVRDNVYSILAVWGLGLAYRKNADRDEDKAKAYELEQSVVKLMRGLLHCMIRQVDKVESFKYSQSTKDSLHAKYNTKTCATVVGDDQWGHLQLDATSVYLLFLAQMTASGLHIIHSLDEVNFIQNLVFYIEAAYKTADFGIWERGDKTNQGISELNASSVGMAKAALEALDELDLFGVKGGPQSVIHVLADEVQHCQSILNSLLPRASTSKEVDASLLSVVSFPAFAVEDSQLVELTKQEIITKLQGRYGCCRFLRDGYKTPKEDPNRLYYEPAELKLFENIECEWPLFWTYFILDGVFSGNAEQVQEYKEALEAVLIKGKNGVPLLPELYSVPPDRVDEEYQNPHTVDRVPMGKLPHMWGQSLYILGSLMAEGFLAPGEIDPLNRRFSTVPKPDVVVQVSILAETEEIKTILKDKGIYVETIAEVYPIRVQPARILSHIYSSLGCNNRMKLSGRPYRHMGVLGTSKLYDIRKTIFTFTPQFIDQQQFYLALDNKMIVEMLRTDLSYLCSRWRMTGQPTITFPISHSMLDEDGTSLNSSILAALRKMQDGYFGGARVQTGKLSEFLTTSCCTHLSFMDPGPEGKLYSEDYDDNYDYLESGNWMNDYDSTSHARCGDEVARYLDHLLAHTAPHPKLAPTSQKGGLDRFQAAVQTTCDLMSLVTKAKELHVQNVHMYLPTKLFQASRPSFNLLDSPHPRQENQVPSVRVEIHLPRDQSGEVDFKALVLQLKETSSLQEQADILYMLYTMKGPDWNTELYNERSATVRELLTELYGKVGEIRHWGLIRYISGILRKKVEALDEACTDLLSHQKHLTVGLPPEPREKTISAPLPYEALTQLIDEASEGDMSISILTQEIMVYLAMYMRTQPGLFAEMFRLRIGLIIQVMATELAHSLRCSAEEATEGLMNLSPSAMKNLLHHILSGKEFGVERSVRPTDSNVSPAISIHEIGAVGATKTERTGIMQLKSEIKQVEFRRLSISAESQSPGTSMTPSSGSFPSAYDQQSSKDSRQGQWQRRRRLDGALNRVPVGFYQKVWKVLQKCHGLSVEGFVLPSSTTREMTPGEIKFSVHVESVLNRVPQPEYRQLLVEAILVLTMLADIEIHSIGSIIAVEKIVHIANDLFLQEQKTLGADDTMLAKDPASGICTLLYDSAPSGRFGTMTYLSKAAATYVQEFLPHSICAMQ
inactive: erlotinib -0.028 | [1] -0.101 | [2] -0.051 | [3] 0.003 | [4] 0.057 | [5] 0.024 | [6] 0.152 | [7] -0.095 | [8] -0.105 | [9] -0.026

PML (UniProt P29590)
inactive: erlotinib 0.045 | [1] -0.073 | [2] 0.015 | [3] -0.022 | [4] -0.043 | [5] 0.071 | [6] 0.033 | [7] 0.007 | [8] 0.002 | [9] -0.005

PPP1R14A (UniProt Q96A00)
inactive: erlotinib 0.047 | [1] 0.004 | [2] 0.004 | [3] 0.063 | [4] -0.036 | [5] -0.001 | [7] 0.004 | [8] 0.016 | [9] 0.015
active: [6] 0.341

PIGG (UniProt Q5H8A4)
inactive: erlotinib -0.002 | [1] 0.016 | [2] -0.009 | [3] 0.027 | [4] 0.023 | [5] 0.014 | [6] -0.013 | [7] -0.003 | [8] -0.016 | [9] 0.067

PRKACB isoform 2 (UniProt P22694)
inactive: erlotinib 0.013 | [1] 0.049 | [2] -0.065 | [3] 0.072 | [4] 0.007 | [5] 0.008 | [6] -0.034 | [7] -0.096 | [8] -0.095 | [9] 0.007

PCBP2 (UniProt F8VRH0)
inactive: erlotinib -0.011 | [1] 0.07 | [2] 0.016 | [3] -0.099 | [4] -0.26 | [5] -0.153 | [7] -0.04 | [8] -0.13 | [9] 0.113

POLR2G (UniProt P62487)
inactive: erlotinib -0.041 | [1] -0.011 | [2] -0.001 | [3] 0.025 | [4] -0.078 | [5] 0.044 | [6] 0.063 | [7] 0.014 | [8] -0.033 | [9] 0.071

POLR2B (UniProt P30876)
inactive: erlotinib -0.008 | [1] -0.014 | [2] -0.025 | [3] 0.024 | [4] -0.006 | [5] 0.047 | [6] 0.045 | [7] 0.009 | [8] 0.068 | [9] -0.063

PLEKHM2 (UniProt Q8IWE5)
inactive: erlotinib 0.228 | [1] 0.07 | [2] 0.034 | [3] -0.03 | [4] 0.075 | [5] 0.069 | [6] 0.082 | [7] -0.065 | [8] -0.005 | [9] -0.066

PSMA3 (UniProt H0YJ03)
active: [1] -0.698
inactive: [4] 0.095 | [6] -0.065 | [7] -0.006 | [8] -0.027 | [9] 0.2

PIAS4 (UniProt Q8N2W9)
Chain of UniProt Q8N2W9 (Q8N2W9 whole entry, looked up): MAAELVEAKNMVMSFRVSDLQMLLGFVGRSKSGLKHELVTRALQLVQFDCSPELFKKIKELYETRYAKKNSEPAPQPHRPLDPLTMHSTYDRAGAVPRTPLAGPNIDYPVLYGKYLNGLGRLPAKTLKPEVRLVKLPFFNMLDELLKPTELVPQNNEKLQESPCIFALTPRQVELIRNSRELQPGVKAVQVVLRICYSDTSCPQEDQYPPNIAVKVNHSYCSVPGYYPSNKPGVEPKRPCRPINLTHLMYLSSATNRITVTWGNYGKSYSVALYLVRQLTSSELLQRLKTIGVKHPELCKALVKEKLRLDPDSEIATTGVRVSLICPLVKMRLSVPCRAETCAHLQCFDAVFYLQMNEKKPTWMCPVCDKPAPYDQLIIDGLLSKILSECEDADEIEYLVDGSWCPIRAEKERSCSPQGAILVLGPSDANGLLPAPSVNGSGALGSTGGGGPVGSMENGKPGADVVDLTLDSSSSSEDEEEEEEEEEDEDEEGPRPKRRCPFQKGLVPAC
inactive: [2] 0.061 | [6] -0.214 | [8] 0.129 | [9] -0.045

PCNX1 (UniProt Q96RV3)
inactive: [2] 0.036 | [5] -0.006 | [8] -0.019 | [9] -0.041

PSMC1 (UniProt G3V4X1)
inactive: erlotinib 0.149 | [3] -0.001

PRKD3 (UniProt O94806)
inactive: erlotinib 0.051 | [1] 0.373 | [3] 0.013 | [4] -0.197 | [5] 0.034 | [6] 0.055 | [7] -0.507

PSMD8 (UniProt K7ERW6)
inactive: [8] 0.052 | [9] -0.148

PKM isoform 2 (UniProt P14618)
Chain of UniProt P14618 (P14618 whole entry, looked up): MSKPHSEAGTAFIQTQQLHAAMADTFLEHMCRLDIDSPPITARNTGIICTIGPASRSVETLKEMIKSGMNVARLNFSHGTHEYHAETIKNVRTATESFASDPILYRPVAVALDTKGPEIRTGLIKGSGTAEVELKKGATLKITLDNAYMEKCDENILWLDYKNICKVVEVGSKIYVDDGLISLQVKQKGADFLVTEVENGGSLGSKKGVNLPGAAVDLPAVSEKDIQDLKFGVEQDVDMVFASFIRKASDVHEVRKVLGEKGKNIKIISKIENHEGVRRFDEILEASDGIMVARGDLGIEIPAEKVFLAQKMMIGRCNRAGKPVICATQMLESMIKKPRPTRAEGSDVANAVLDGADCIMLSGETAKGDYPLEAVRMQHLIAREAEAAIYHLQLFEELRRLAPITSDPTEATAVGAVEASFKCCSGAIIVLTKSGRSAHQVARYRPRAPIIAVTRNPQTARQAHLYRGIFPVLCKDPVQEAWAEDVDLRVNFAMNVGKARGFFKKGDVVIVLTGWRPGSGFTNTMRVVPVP
inactive: [1] -0.004 | [2] 0.075 | [4] -0.005 | [5] -0.18 | [6] -0.048 | [7] 0.04 | [8] -0.047 | [9] 0.003

PI4K2B (UniProt Q8TCG2)
Chain of UniProt Q8TCG2 (Q8TCG2 whole entry, looked up): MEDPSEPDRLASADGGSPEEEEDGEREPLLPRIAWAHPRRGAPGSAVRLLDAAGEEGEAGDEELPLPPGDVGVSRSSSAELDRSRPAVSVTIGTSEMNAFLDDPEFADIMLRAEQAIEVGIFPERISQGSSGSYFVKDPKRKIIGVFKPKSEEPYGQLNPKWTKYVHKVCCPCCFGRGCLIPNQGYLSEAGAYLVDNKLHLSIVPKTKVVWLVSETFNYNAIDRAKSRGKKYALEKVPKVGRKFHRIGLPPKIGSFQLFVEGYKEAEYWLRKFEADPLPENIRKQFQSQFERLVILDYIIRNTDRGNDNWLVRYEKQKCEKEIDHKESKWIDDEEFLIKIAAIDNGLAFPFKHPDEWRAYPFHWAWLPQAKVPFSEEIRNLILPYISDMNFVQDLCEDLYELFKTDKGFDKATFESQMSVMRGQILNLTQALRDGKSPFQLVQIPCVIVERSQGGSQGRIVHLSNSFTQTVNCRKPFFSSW
inactive: erlotinib -0.003 | [1] -0.008 | [3] 0.065 | [4] 0.004 | [5] 0.016 | [6] -0.019 | [7] -0.007 | [8] 0.048 | [9] -0.173

PTP4A3 (UniProt O75365)
inactive: [5] -0.041

PUF60 isoform 2 (UniProt Q9UHX1)
inactive: [1] 0.242 | [4] -0.242 | [5] 0.086 | [6] 0.05 | [7] 0.046 | [8] -0.148 | [9] -0.148

PUM1 (UniProt Q14671)
inactive: erlotinib 0.308 | [1] 0.035 | [3] 0.15 | [4] -0.034 | [7] 0.051 | [8] -0.045 | [9] -0.024

PPP2R5C isoform 2 (UniProt Q13362)
inactive: erlotinib -0.012 | [3] -0.02 | [5] -0.011 | [6] -0.039

PEX5 isoform 4 (UniProt P50542)
inactive: erlotinib -0.133 | [1] -0.143 | [2] -0.036 | [3] 0.076 | [4] 0.048 | [6] 0.016 | [7] -0.082 | [8] 0.097 | [9] -0.078

PHC3 isoform 7 (UniProt Q8NDX5)
inactive: erlotinib 0.08 | [2] 0.24 | [3] -0.002 | [5] 0.174

PPP2R5B (UniProt Q15173)
Chain of UniProt Q15173 (Q15173 whole entry, looked up): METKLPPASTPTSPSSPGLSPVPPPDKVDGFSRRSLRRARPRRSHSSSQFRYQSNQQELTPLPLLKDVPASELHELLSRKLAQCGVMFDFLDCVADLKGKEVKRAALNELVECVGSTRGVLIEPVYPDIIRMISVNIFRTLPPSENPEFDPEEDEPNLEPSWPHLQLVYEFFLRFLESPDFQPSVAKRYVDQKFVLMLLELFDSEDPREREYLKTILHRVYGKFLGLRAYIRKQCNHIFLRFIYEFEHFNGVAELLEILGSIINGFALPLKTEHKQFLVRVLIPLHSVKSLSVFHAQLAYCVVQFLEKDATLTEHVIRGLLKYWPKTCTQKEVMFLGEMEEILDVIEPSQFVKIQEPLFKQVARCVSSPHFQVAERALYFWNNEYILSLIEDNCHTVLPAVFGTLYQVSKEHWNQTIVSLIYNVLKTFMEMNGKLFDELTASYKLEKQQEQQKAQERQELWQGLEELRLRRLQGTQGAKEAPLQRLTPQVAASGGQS
inactive: erlotinib -0.044 | [1] 0.039 | [3] -0.05 | [4] -0.003 | [5] 0.072 | [7] 0.124

PRKD2 (UniProt M0R346)
inactive: [2] -0.066 | [5] -0.032

PTK2B (UniProt Q14289)
inactive: erlotinib 0.225 | [1] 0.063 | [3] 0.059 | [4] 0.048 | [5] 0.058 | [6] 0.008 | [7] -0.066 | [8] 0.025 | [9] 0.105

PPP1R12C (UniProt Q9BZL4)
Chain of UniProt Q9BZL4 (Q9BZL4 whole entry, looked up): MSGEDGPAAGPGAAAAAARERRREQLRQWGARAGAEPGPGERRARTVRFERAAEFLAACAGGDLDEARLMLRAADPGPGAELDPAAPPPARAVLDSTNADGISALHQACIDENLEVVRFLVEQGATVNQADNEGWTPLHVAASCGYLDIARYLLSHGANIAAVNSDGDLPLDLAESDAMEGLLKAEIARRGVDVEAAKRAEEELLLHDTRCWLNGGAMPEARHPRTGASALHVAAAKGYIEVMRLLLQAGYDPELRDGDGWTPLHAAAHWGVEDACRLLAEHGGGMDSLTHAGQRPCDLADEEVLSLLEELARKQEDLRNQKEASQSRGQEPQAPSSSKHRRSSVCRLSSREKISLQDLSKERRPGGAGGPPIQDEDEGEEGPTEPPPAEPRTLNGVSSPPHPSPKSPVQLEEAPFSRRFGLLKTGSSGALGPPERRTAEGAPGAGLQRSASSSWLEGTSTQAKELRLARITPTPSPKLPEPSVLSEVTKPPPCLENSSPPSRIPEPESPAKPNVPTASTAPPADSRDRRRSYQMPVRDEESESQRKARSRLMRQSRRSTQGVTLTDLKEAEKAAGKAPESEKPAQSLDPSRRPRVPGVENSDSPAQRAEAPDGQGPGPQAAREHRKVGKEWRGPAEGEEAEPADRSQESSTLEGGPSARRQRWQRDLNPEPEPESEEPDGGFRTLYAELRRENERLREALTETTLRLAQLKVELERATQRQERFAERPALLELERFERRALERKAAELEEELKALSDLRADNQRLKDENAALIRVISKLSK
inactive: erlotinib -0.13 | [2] -0.011 | [3] -0.059 | [5] 0.064 | [6] 0.037 | [8] -0.05 | [9] -0.238

PSD3 (UniProt Q9NYI0)
Chain of UniProt Q9NYI0 (Q9NYI0 whole entry, looked up): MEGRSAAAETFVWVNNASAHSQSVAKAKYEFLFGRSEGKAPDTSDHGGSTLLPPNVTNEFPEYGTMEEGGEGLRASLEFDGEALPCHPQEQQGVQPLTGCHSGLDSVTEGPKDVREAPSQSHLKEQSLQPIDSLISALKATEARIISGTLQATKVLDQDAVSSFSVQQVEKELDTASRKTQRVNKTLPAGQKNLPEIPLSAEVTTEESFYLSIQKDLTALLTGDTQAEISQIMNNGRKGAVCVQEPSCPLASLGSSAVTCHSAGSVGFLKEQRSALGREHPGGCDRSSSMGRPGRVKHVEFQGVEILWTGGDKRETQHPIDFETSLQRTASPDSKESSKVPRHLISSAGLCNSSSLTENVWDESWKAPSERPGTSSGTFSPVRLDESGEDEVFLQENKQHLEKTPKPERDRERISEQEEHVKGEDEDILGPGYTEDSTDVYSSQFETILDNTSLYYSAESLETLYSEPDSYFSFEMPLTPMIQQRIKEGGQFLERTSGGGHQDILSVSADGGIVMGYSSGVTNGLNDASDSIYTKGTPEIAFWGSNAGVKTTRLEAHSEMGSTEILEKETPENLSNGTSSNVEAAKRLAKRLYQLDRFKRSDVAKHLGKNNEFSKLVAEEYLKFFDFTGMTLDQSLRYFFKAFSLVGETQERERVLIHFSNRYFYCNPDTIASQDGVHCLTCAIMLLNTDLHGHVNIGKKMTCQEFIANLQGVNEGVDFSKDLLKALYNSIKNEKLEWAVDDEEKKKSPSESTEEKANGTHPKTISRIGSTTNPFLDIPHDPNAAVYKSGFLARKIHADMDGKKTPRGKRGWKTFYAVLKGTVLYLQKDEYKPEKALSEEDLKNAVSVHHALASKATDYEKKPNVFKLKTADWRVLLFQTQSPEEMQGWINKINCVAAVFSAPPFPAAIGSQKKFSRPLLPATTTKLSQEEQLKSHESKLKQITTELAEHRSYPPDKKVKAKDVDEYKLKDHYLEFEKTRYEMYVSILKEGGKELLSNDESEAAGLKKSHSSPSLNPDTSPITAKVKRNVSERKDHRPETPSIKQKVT
inactive: [1] -0.022 | [4] 0.1 | [6] -0.001 | [7] 0.018

POLB (UniProt P06746)
inactive: erlotinib -0.236 | [2] -0.186 | [3] 0.094 | [6] 0 | [8] -0.118 | [9] 0.002

PMS2CL (UniProt Q68D20)
inactive: [2] 0.094 | [6] -0.023
